Measured values: PubChem BioAssay AID1159580 (chemical genetic matrix, 2015)
Hit rate of the full screen: of about 5,500 compounds, about 2,000 (36%) were called active. About 18% were inconclusive and are not listed. The list shows a part of the results. A number with no mark means an inactive call. No stated cut-off is given here; in the data, active means normalized growth mostly below about 0.91 (no sharp cut-off); inconclusive means no clear call, values can overlap the other calls; inactive means mostly above about 0.92.

Assay: chemical genetic growth profiling, strain panel (AID 1159580);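 further: tested at 20 µM; growth read once vehicle control cultures reached saturation at 30 °C; 1 = growth at the plate median or of vehicle wells; lower values mean less growth of the strain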
Settings: S. cerevisiae deletion strains, growth OD
[1] = locus YAR019C, strain CDC15, hits give low values
[2] = locus YBL105C, strain PKC1, hits give low values
[3] = locus YBR135W, strain CKS1, hits give low values
[4] = locus YBR136W, strain MEC1, hits give low values
[5] = locus YBR160W, strain CDC28, hits give low values
[6] = locus YDL017W, strain CDC7, hits give low values
[7] = locus YDL028C, strain MPS1, hits give low values
[8] = locus YDL101C, strain DUN1, hits give low values
[9] = locus YDL108W, strain KIN28, hits give low values
[10] = locus YDL132W, strain cdc53, hits give low values
[11] = locus YDL214C, strain PRR2, hits give low values
[12] = locus YDR052C, strain DBF4, hits give low values
[13] = locus YDR054C, strain cdc34, hits give low values
[14] = locus YDR226W, strain ADK1, hits give low values
[15] = locus YDR477W, strain SNF1, hits give low values
[16] = locus YER123W, strain YCK3, hits give low values
[17] = locus YER133W, strain GLC7, hits give low values
[18] = locus YFL009W, strain cdc4, hits give low values
[19] = locus YFL029C, strain CAK1, hits give low values
[20] = locus YFR003C, strain YPI1, hits give low values
[21] = locus YFR019W, strain FAB1, hits give low values
[22] = locus YFR028C, strain CDC14, hits give low values
[23] = locus YGR040W, strain KSS1, hits give low values
[24] = locus YGR052W, strain FMP48, hits give low values
[25] = locus YGR092W, strain DBF2, hits give low values
[26] = locus YHR030C, strain SLT2, hits give low values
[27] = locus YHR079C, strain IRE1, hits give low values
[28] = locus YHR082C, strain KSP1, hits give low values
[29] = locus YHR205W, strain SCH9, hits give low values
[30] = locus YIL147C, strain SLN1, hits give low values
[31] = locus YJL095W, strain BCK1, hits give low values
[32] = locus YJL128C, strain PBS2, hits give low values
[33] = locus YJL157C, strain FAR1, hits give low values
[34] = locus YJR016C, strain ILV3, hits give low values
[35] = locus YJR066W, strain TOR1 (second series), hits give low values
[36] = locus YJR066W, strain TOR1, hits give low values
[37] = locus YKL048C, strain ELM1, hits give low values
[38] = locus YKL067W, strain YNK1, hits give low values
[39] = locus YKL101W, strain HSL1, hits give low values
[40] = locus YKL193C, strain SDS22, hits give low values
[41] = locus YKL203C, strain TOR2, hits give low values
[42] = locus YLR113W, strain HOG1, hits give low values
[43] = locus YLR133W, strain CKI1, hits give low values
[44] = locus YLR403W, strain SFP1, hits give low values
[45] = locus YML070W, strain DAK1, hits give low values
[46] = locus YMR001C, strain CDC5, hits give low values
[47] = locus YMR205C, strain PFK2 (second series), hits give low values
[48] = locus YMR277W, strain FCP1, hits give low values
[49] = locus YNL006W, strain LST8, hits give low values
[50] = locus YNL020C, strain ARK1, hits give low values
[51] = locus YNL161W, strain CBK1, hits give low values
[52] = locus YNL183C, strain NPR1, hits give low values
[53] = locus YNL207W, strain RIO2, hits give low values
[54] = locus YNL222W, strain SSU72, hits give low values
[55] = locus YNL307C, strain MCK1 (second series), hits give low values
[56] = locus YOL078W, strain AVO1, hits give low values
[57] = locus YOL136C, strain PFK27, hits give low values
[58] = locus YOR061W, strain CKA2, hits give low values
[59] = locus YOR119C, strain RIO1, hits give low values
[60] = locus YOR231W, strain MKK1, hits give low values
[61] = locus YOR329C, strain SCD5, hits give low values
[62] = locus YPL031C, strain PHO85, hits give low values
[63] = locus YPL153C, strain RAD53, hits give low values
[64] = locus YPL204W, strain HRR25, hits give low values
[65] = locus YPL209C, strain IPL1, hits give low values
[66] = locus YPL256C, strain CLN2, hits give low values
[67] = locus YPR025C, strain CCL1, hits give low values
[68] = locus YPR106W, strain ISR1, hits give low values
[69] = locus YPR111W, strain DBF20, hits give low values
[70] = strain NNK1, hits give low values
[71] = strain TSCII, hits give low values

N/C(=N/OC(=O)c1ccccc1Cl)c1cccc(CS(=O)(=O)c2ccc(Cl)cc2)c1
normalized growth [1]: 0.993
normalized growth [2]: 0.975
normalized growth [3]: 0.981
normalized growth [4]: 0.986
normalized growth [5]: 0.981
normalized growth [6]: 0.984
normalized growth [7]: 0.991
normalized growth [8]: 0.982
normalized growth [9]: 0.986
normalized growth [10]: 0.984
normalized growth [11]: 1.04
normalized growth [12]: 0.981
normalized growth [13]: 0.984
normalized growth [14]: 0.981
normalized growth [15]: 0.997
normalized growth [16]: 0.995
normalized growth [17]: 1
normalized growth [18]: 0.98
normalized growth [19]: 0.985
normalized growth [20]: 0.977
normalized growth [21]: 1.01
normalized growth [22]: 0.99
normalized growth [23]: 1
normalized growth [24]: 1.02
normalized growth [25]: 0.974
normalized growth [26]: 1.12
normalized growth [27]: 1.09
normalized growth [28]: 1.13
normalized growth [29]: 0.984
normalized growth [30]: 0.988
normalized growth [31]: 0.973
normalized growth [32]: 0.985
normalized growth [33]: 1.01
normalized growth [34]: 0.999
normalized growth [35]: 0.982
normalized growth [36]: 1.07
normalized growth [37]: 0.996
normalized growth [38]: 1.01
normalized growth [39]: 1.01
normalized growth [40]: 0.983
normalized growth [41]: 1.07
normalized growth [42]: 0.996
normalized growth [43]: 1.02
normalized growth [44]: 0.987
normalized growth [45]: 1.02
normalized growth [46]: 0.986
normalized growth [47]: 1
normalized growth [48]: 0.99
normalized growth [49]: 0.994
normalized growth [50]: 1.02
normalized growth [51]: 0.988
normalized growth [52]: 1.04
normalized growth [53]: 0.98
normalized growth [54]: 0.981
normalized growth [55]: 0.968
normalized growth [56]: 0.986
normalized growth [57]: 1.03
normalized growth [58]: 1.01
normalized growth [59]: 1.08
normalized growth [60]: 1.01
normalized growth [61]: 0.994
normalized growth [62]: 1.01
normalized growth [63]: 0.994
normalized growth [64]: 1
normalized growth [65]: 0.981
normalized growth [66]: 1.2 [resistant] (active)
normalized growth [67]: 0.988
normalized growth [68]: 1
normalized growth [69]: 0.988
normalized growth [70]: 0.99
normalized growth [71]: 0.988

Cc1nn(Cc2cccc(C(=O)O/N=C(/N)c3ccc(Cl)cc3)c2)c(C)c1Br
normalized growth [1]: 0.982
normalized growth [2]: 0.978
normalized growth [3]: 0.971
normalized growth [4]: 0.977
normalized growth [5]: 0.973
normalized growth [6]: 0.974
normalized growth [7]: 0.981
normalized growth [8]: 0.987
normalized growth [9]: 0.972
normalized growth [10]: 0.979
normalized growth [11]: 0.972
normalized growth [12]: 0.98
normalized growth [13]: 0.973
normalized growth [14]: 0.978
normalized growth [15]: 0.915
normalized growth [16]: 0.929
normalized growth [17]: 0.953
normalized growth [18]: 0.965
normalized growth [19]: 0.991
normalized growth [20]: 0.982
normalized growth [21]: 0.974
normalized growth [22]: 0.962
normalized growth [23]: 0.93
normalized growth [24]: 1.03
normalized growth [25]: 0.978
normalized growth [26]: 1.01
normalized growth [27]: 1.1
normalized growth [28]: 1.07
normalized growth [29]: 0.999
normalized growth [30]: 0.984
normalized growth [31]: 0.932
normalized growth [32]: 1.01
normalized growth [33]: 0.985
normalized growth [34]: 0.977
normalized growth [35]: 0.954
normalized growth [36]: 1.08
normalized growth [37]: 0.968
normalized growth [38]: 0.958
normalized growth [39]: 0.924
normalized growth [40]: 0.98
normalized growth [41]: 1.02
normalized growth [42]: 0.915
normalized growth [43]: 0.972
normalized growth [44]: 0.93
normalized growth [45]: 0.947
normalized growth [46]: 0.983
normalized growth [47]: 0.965
normalized growth [48]: 0.973
normalized growth [49]: 0.99
normalized growth [50]: 0.972
normalized growth [51]: 0.984
normalized growth [52]: 0.997
normalized growth [53]: 0.984
normalized growth [54]: 0.979
normalized growth [55]: 1
normalized growth [56]: 0.977
normalized growth [57]: 0.955
normalized growth [58]: 0.955
normalized growth [59]: 1.01
normalized growth [60]: 0.927
normalized growth [61]: 0.98
normalized growth [62]: 0.929
normalized growth [63]: 0.81
normalized growth [64]: 0.942
normalized growth [65]: 0.987
normalized growth [66]: 1.03
normalized growth [67]: 0.978
normalized growth [68]: 0.99
normalized growth [69]: 0.995
normalized growth [70]: 0.998
normalized growth [71]: 0.987
